# Reference: the supplement of paper PMC4466140
# Target: ScBbc1
# Test: SPOT peptide array binding signal intensity (averaged, normalized) (arbitrary units (background-subtracted, floor 0; scale differs between SH3 domains)); higher = stronger binding of the SH3 domain to the peptide
# Method in brief: (§1)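 Spot intensities were captured after detection with anti-GST antibody, an HRP-linked anti-mouse secondary and luminol, and quantified with Genespotter. The probes were GST-fused SH3 domains from four yeast species, produced in E. coli BL21(DE3), purified on glutathione Sepharose and incubated at 10 μg/ml overnight at 4°C on cellulose-bound synthetic 15-mer peptides with cysteines replaced by serines. Binding signal is the normalized, background-subtracted spot intensity averaged over replicates, and its arbitrary units differ between domains.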
row,Binder,SPOT peptide array binding signal intensity
1,IRMPSNPALPKKLLN,9.5

# Target: ScBem1-D1
# Test: as above
# Method in brief: as §1
row,Binder,SPOT peptide array binding signal intensity
1,IRMPSNPALPKKLLN,2

# Target: ScBzz1-D1
# Test: as above
# Method in brief: as §1
row,Binder,SPOT peptide array binding signal intensity
1,IRMPSNPALPKKLLN,17

# Target: ScBzz1-D2
# Test: as above
# Method in brief: as §1
row,Binder,SPOT peptide array binding signal intensity
1,IRMPSNPALPKKLLN,29

# Target: ScCyk3
# Test: as above
# Method in brief: as §1
row,Binder,SPOT peptide array binding signal intensity
1,IRMPSNPALPKKLLN,6

# Target: ScFus1
# Test: as above
# Method in brief: as §1
row,Binder,SPOT peptide array binding signal intensity
1,IRMPSNPALPKKLLN,805

# Target: ScHof1
# Test: as above
# Method in brief: as §1
row,Binder,SPOT peptide array binding signal intensity
1,IRMPSNPALPKKLLN,5.5

# Target: ScHse1
# Test: as above
# Method in brief: as §1
row,Binder,SPOT peptide array binding signal intensity
1,IRMPSNPALPKKLLN,89.5

# Target: ScLsb1
# Test: as above
# Method in brief: as §1
row,Binder,SPOT peptide array binding signal intensity
1,IRMPSNPALPKKLLN,102

# Target: ScLsb2
# Test: as above
# Method in brief: as §1
row,Binder,SPOT peptide array binding signal intensity
1,IRMPSNPALPKKLLN,≤ 0

# Target: ScLsb3
# Test: as above
# Method in brief: as §1
row,Binder,SPOT peptide array binding signal intensity
1,IRMPSNPALPKKLLN,769

# Target: ScLsb4
# Test: as above
# Method in brief: as §1
row,Binder,SPOT peptide array binding signal intensity
1,IRMPSNPALPKKLLN,296

# Target: ScMyo3
# Test: as above
# Method in brief: as §1
row,Binder,SPOT peptide array binding signal intensity
1,IRMPSNPALPKKLLN,35.2

# Target: ScMyo5
# Test: as above
# Method in brief: as §1
row,Binder,SPOT peptide array binding signal intensity
1,IRMPSNPALPKKLLN,2

# Target: ScNbp2
# Test: as above
# Method in brief: as §1
row,Binder,SPOT peptide array binding signal intensity
1,IRMPSNPALPKKLLN,509

# Target: ScPex13
# Test: as above
# Method in brief: as §1
row,Binder,SPOT peptide array binding signal intensity
1,IRMPSNPALPKKLLN,195

# Target: ScRvs167
# Test: as above
# Method in brief: as §1
row,Binder,SPOT peptide array binding signal intensity
1,IRMPSNPALPKKLLN,32.5

# Target: ScSho1
# Test: as above
# Method in brief: as §1
row,Binder,SPOT peptide array binding signal intensity
1,IRMPSNPALPKKLLN,1060

# Target: ScSla1-D1-D2
# Test: as above
# Method in brief: as §1
row,Binder,SPOT peptide array binding signal intensity
1,IRMPSNPALPKKLLN,544

# Target: ScSla1-D3
# Test: as above
# Method in brief: as §1
row,Binder,SPOT peptide array binding signal intensity
1,IRMPSNPALPKKLLN,277

# Target: SpAbp1-D1
# Test: as above
# Method in brief: as §1
row,Binder,SPOT peptide array binding signal intensity
1,IRMPSNPALPKKLLN,268

# Target: SpBbc1
# Test: as above
# Method in brief: as §1
row,Binder,SPOT peptide array binding signal intensity
1,IRMPSNPALPKKLLN,5

# Target: SpBzz1-D1
# Test: as above
# Method in brief: as §1
row,Binder,SPOT peptide array binding signal intensity
1,IRMPSNPALPKKLLN,700

# Target: SpBzz1-D2
# Test: as above
# Method in brief: as §1
row,Binder,SPOT peptide array binding signal intensity
1,IRMPSNPALPKKLLN,41

# Target: SpCyk3
# Test: as above
# Method in brief: as §1
row,Binder,SPOT peptide array binding signal intensity
1,IRMPSNPALPKKLLN,4

# Target: SpHof1
# Test: as above
# Method in brief: as §1
row,Binder,SPOT peptide array binding signal intensity
1,IRMPSNPALPKKLLN,53.2

# Target: SpHof1-2
# Test: as above
# Method in brief: as §1
row,Binder,SPOT peptide array binding signal intensity
1,IRMPSNPALPKKLLN,30

# Target: SpHof1-3
# Test: as above
# Method in brief: as §1
row,Binder,SPOT peptide array binding signal intensity
1,IRMPSNPALPKKLLN,22.8

# Target: SpHse1
# Test: as above
# Method in brief: as §1
row,Binder,SPOT peptide array binding signal intensity
1,IRMPSNPALPKKLLN,294

# Target: SpLsb1
# Test: as above
# Method in brief: as §1
row,Binder,SPOT peptide array binding signal intensity
1,IRMPSNPALPKKLLN,16.8

# Target: SpLsb4
# Test: as above
# Method in brief: as §1
row,Binder,SPOT peptide array binding signal intensity
1,IRMPSNPALPKKLLN,1170

# Target: SpMyo1
# Test: as above
# Method in brief: as §1
row,Binder,SPOT peptide array binding signal intensity
1,IRMPSNPALPKKLLN,67.5

# Target: SpNbp2
# Test: as above
# Method in brief: as §1
row,Binder,SPOT peptide array binding signal intensity
1,IRMPSNPALPKKLLN,241

# Target: SpPex13
# Test: as above
# Method in brief: as §1
row,Binder,SPOT peptide array binding signal intensity
1,IRMPSNPALPKKLLN,136

# Target: SpRvs167
# Test: as above
# Method in brief: as §1
row,Binder,SPOT peptide array binding signal intensity
1,IRMPSNPALPKKLLN,107

# Target: SpSla1-D1-D2
# Test: as above
# Method in brief: as §1
row,Binder,SPOT peptide array binding signal intensity
1,IRMPSNPALPKKLLN,17.5

# Target: SpSla1-D3
# Test: as above
# Method in brief: as §1
row,Binder,SPOT peptide array binding signal intensity
1,IRMPSNPALPKKLLN,477
